Only some compounds are listed: those with a hit (about 9.9% of all), similar ones and a draw of the others.
KB-V1 cytotox = qHTS assay for MDR1-selective chemotherapeutics: Primary screen using the drug-selected MDR subline cells KB-V1 | KB-V1 MDR cells viability, CellTiter-Glo, 72 h | Potency, µM (series often up to 46.1 µM), actives largely listed as cytotoxic | 400,000 compounds, 3.4% hits; further: nearly all actives have a fitted effect of over 60% in size
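qHTS viability screen in drug-selected KB-V1 MDR cells: 72 h compound treatment at 37 degrees C, ATP luminescence end point.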
MCF10A rereplic = A quantitative high throughput screen for small molecules that induce DNA re-replication in MCF 10a normal breast cells. MCF 10A DNA re-replication, Hoechst nuclear intensity, 48 h. Potency, µM (highest dose often 46.1 µM), most hits filed as activators. 350,000 compounds, 2.9% hits. AID 624296, 2012; further: nearly all actives have a fitted effect of over 50% in size
KB-3-1 tox = qHTS assay for MDR1-selective chemotherapeutics: Primary screen using the parental adenocarcinoma cell KB-3-1 | KB-3-1 viability, CellTiter-Glo ATP luminescence, 72 h | Potency, µM (series often up to 46.1 µM), usual class: cytotoxic | 400,000 compounds, 1.4% hits; further: nearly all actives have a fitted effect of over 60% in size
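Cytotoxicity measured as CellTiter-Glo luminescence after 72 h at 37 C. Compound titrations were pinned onto drug-naive KB-3-1 parental adenocarcinoma cells grown in DMEM with 10% FBS, and normalized data fitted to concentration-response curves.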
SW480 rerep = A quantitative high throughput screen for small molecules that induce DNA re-replication in SW480 colon adenocarcinoma cells; SW480 DNA re-replication, Hoechst DNA content imaging, 48 h; Potency, µM (highest dose often 46.1 µM), actives largely listed as activators; 340,000 compounds, 1.8% hits; AID 624297, 2012; further: nearly all actives have a fitted effect of over 55% in size
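Image-based read-out: total Hoechst fluorescence of nuclei (405 nm excitation, 500-530 nm emission), with hits raising the fraction of high-intensity nuclei. SW480 colon cells incubated 48 hr with compounds at 37 C.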
IL-1B inflam inh = qHTS for Inhibitors of Inflammasome Signaling: IL-1-beta AlphaLISA Primary Screen; activity change, % at 57.5 µM; THP-1 LPS/ATP IL-1B secretion, AlphaLISA, 16 h; stronger effect = lower value; 360,000 compounds, 4.7% hits; in the data active means activity change below about -50%; inconclusive means mostly about -30% to -49%
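THP-1 cells pretreated 1 hr with compounds (up to 57.5 uM final), then stimulated with LPS (250 ng/mL final) plus ATP (1.25 mM final); secreted IL-1B measured by AlphaLISA after 16 hr, decreased signal indicating inhibition.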
Of the large screens only hits and unclear results are named; the others gave an inactive call. Unless noted, the call rests on the fitted dose curve; in most records, active means well fitted curve in the direction sought with a large enough effect; inconclusive means small, poorly fitted or top-dose-only effect, or another doubt; inactive means no such curve, though single readings can be large; an effect the other way counts as inactive or inconclusive.

Cc1cc2nn(-c3cccc4ccccc34)nc2cc1NC(=O)c1cccs1	KB-V1 cytotox 16µM, IL-1B inflam inh inconclusive
Cc1ccc(-c2nc(C#N)c(NCc3cccc4c3OCO4)o2)cc1	MCF10A rereplic 16µM, SW480 rerep inconclusive
Clc1ccc(-c2cnc(Oc3ccccc3)nc2)cc1	IL-1B inflam inh inconclusive
O=C(Nc1ccccc1)Nc1ccc2ocnc2c1	none
CN(C)c1ccc2nc3ccc(=O)cc-3sc2c1	KB-V1 cytotox 16.4µM, KB-3-1 tox inconclusive (no result: MCF10A rereplic, SW480 rerep)
COCC(=O)OCC(=O)c1cc(C)n(-c2ccc(Br)cc2)c1C	none
Cc1onc(-c2ccccc2)c1C(=O)Nc1nnc(C(C)C)s1	none
Cc1ccc(C)c(CNc2ccc(S(=O)(=O)N3CCCCC3)cc2)c1	KB-3-1 tox inconclusive
Cn1nnc2cc(NC(=O)Nc3cccc(C(F)(F)F)c3)ccc21	KB-V1 cytotox inconclusive, SW480 rerep inconclusive, IL-1B inflam inh inconclusive
O=C(O)c1ccc(/C=N/Nc2nc3ccccc3[nH]2)cc1	none
CC1(C)CC(=O)C=C(c2cccc(Br)c2)C1	none
O=C1OC(c2ccc3ccccc3c2O)(c2ccc3ccccc3c2O)c2ccccc21	MCF10A rereplic inconclusive, KB-3-1 tox inconclusive, SW480 rerep inconclusive, IL-1B inflam inh -50.7
CCOc1cc(Cl)c(NC(=O)CC)cc1OCC	SW480 rerep 18µM
Cc1ccc(NC(=O)c2c(Cl)n(C)c3ccccc23)cc1	KB-V1 cytotox 6.5µM, MCF10A rereplic inconclusive, KB-3-1 tox inconclusive, SW480 rerep inconclusive
COC(=O)c1[nH]c2cc(OC)ccc2c1NC(=O)CN1CCN(c2cccc(C)c2)C(C)C1 (stereo unspecified)	KB-V1 cytotox 20.6µM, MCF10A rereplic inconclusive, KB-3-1 tox inconclusive, IL-1B inflam inh inconclusive
Nc1nnc(CSCc2cccc(Br)c2)s1	KB-V1 cytotox inconclusive, SW480 rerep inconclusive
Brc1cc2c(cc1/C=N/Nc1nc3ccccc3s1)OCO2	KB-V1 cytotox inconclusive, MCF10A rereplic 13µM, SW480 rerep inconclusive
CCc1nc(-c2cc3ccc(C)cc3[nH]c2=O)no1	none
Cc1ccc(-n2ncc3c(N4CCN(Cc5ccccc5)CC4)ncnc32)cc1	none (no result: MCF10A rereplic, SW480 rerep, IL-1B inflam inh)
COCc1cc(CN2CCCC2)c(O)c2ncccc12	KB-V1 cytotox inconclusive, KB-3-1 tox inconclusive
COc1ccc(CCN=C(N)C(C)c2ccccc2)cc1OC (stereo unspecified)	none
O=C(Nc1cccc2cccnc12)c1ccc2c(c1)OCCO2	KB-V1 cytotox 13µM, MCF10A rereplic inconclusive
COc1cc(/C=C2/SC(=O)NC2=O)ccc1OCc1ccccc1	MCF10A rereplic 26µM
O=C1C(=C(c2ccccc2)N2CCOCC2)Cc2ccccc21	KB-V1 cytotox inconclusive, KB-3-1 tox 7.3µM, IL-1B inflam inh -104 (no result: MCF10A rereplic, SW480 rerep)
CCOC(=O)/C(=N\Nc1ccc(Cl)cc1)c1csc(Nc2ccccc2)n1	MCF10A rereplic 4µM, SW480 rerep inconclusive, IL-1B inflam inh -73
COC(=O)C(Cc1ccccc1)OS(N)(=O)=O (stereo unspecified)	none
COc1ccc2nc(C)cc(SCC(=O)N/N=C/c3ccc(O)c(O)c3)c2c1	SW480 rerep inconclusive, IL-1B inflam inh inconclusive
COc1cc(C(=O)Nc2ccc(Cl)c(C(F)(F)F)c2)cc(OC)c1OC	KB-V1 cytotox inconclusive, MCF10A rereplic inconclusive, IL-1B inflam inh -84
CCCNC(=O)c1ccccc1NC(=O)c1ccccc1N(C)S(=O)(=O)c1ccc(C)cc1	KB-V1 cytotox inconclusive, MCF10A rereplic inconclusive, KB-3-1 tox 18µM, SW480 rerep inconclusive
CCOC(=O)C1Nc2ccc(C(F)(F)F)cc2C2c3ccccc3CC12 (stereo unspecified)	KB-V1 cytotox 18µM, MCF10A rereplic inconclusive, KB-3-1 tox 16µM, IL-1B inflam inh -99
O=C(CCc1nnc2n(Cc3ccc(F)cc3)c(=O)c3ccccc3n12)N1CCN(c2ccccn2)CC1	IL-1B inflam inh inconclusive
CCOc1cc(S(=O)(=O)Nc2cc(C)cc(C)c2)ccc1Cl	MCF10A rereplic inconclusive, IL-1B inflam inh -59
COc1ccc(S(=O)(=O)N2CCCCC2)cc1NC(=O)c1cccc(S(=O)(=O)N2CC(C)OC(C)C2)c1 (stereo unspecified)	none
COc1ccc(-c2cc(C(=O)OCC(=O)N3CCCCC3)c3ccccc3n2)cc1OC	KB-V1 cytotox 3.66µM, MCF10A rereplic inconclusive
COc1ccc(CN(Cc2cc3ccc(C)cc3[nH]c2=O)Cc2nnnn2C2CCCC2)cc1	IL-1B inflam inh -58
CCN(CC(=O)NCc1ccc(Cl)cc1)C(=O)CSCC(=O)Nc1cccc(C)c1	none
NC(=O)c1ccccc1OCc1nnc(-c2ccccc2Br)o1	KB-V1 cytotox 18µM
Cc1ccc(S(=O)(=O)N(CC(O)CN(C)C)c2ccccc2)cc1 (stereo unspecified)	none
COc1ccc(N2CCN(CCNC(=O)c3ccc4nc5ccccc5c(=O)n4c3)CC2)cc1	none
C[C@@]12C(=O)Nc3cc(F)ccc3C(=O)N1[C@H]1c3cc(Br)ccc3OC[C@@H]1[C@@H]2c1ccccc1	KB-V1 cytotox inconclusive, MCF10A rereplic 7.31µM, KB-3-1 tox inconclusive, SW480 rerep inconclusive
O=C(CCc1ccncc1)NC1CCCc2c1cnn2-c1ccc(F)cc1F (stereo unspecified)	SW480 rerep inconclusive
O=C(Nc1ccc(Oc2ccc(NC(=O)Nc3ccc([N+](=O)[O-])cc3)cc2)cc1)Nc1ccc([N+](=O)[O-])cc1	KB-V1 cytotox inconclusive, KB-3-1 tox 18µM, IL-1B inflam inh -88
O=Cc1cn(-c2ccccc2)nc1-c1cccnc1	IL-1B inflam inh -83
c1ccc(-c2csc(CN3CCCCC3)n2)cc1	none
COc1ccccc1N1CCN(C(=O)c2c(C)noc2C)CC1	none
c1ccc(-c2nnc(OCc3cccnc3)c3ccccc23)cc1	none
CCOC(=O)CC1(C)Sc2ccccc2N1S(=O)(=O)c1ccc(C)cc1 (stereo unspecified)	KB-V1 cytotox inconclusive, KB-3-1 tox inconclusive (no result: MCF10A rereplic, SW480 rerep)
O=C(CN1C(=O)NC2(CCCC2)C1=O)NCc1ccc(Cl)cc1	IL-1B inflam inh -51
COc1ccc(-c2nnn(CC(=O)N3CCN(c4ccc(F)cc4)CC3)n2)cc1	none
O=C(O)CCCN1C(=O)/C(=C\c2ccc(-c3nc4ccccc4s3)o2)SC1=S	MCF10A rereplic inconclusive, SW480 rerep 23µM
C/C(=N/NC(=O)c1ccccn1)c1ccncc1	none
